# Data from PubChem BioAssay (NCI).
# About 83,000 compounds went through this panel and 20% of them were active in at least one assay; those are over-represented in the sample as a whole.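 The test compound was applied at a single concentration to cells in 96-well plates for 48 hours, and percent growth was recorded.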 Active and inactive are the calls of the source. The calls were made as follows: active = growth percent below 10; inactive = the rest.
# Tested on: HL-60(TB) leukemia
# Experiment: NCI-60 one-dose screen, 48 h (100 = growth as untreated, 0 = no growth, -100 = all killed)
# Details: 10 µM unless noted
row,SMILES,growth
1,O=S1(=O)N(CCNc2nccc(-c3c(-c4cccc(O)c4)nc4sccn34)n2)CCN1Cc1ccccc1,91.8% (inactive)
2,CCCCN(CCCC)CC(O)c1ccc(OCc2ccccc2)c2ccccc12 (stereo not given),-23.6% (active)
3,CCN(CC)CCOCC[C@H]1CC[C@H]2[C@@H]3[C@H](C)Cc4cc(OS(N)(=O)=O)ccc4[C@H]3CC[C@]12C,-74.9% (active)
4,O=C(O)c1ccc(-c2ccc(/C=N/Nc3nc(Nc4ccccc4)nc(N4CCCCC4)n3)o2)cc1,66.4% (inactive)
5,CCN=Cc1c(O)c(O)c(C(C)C)c2cc(C)c(-c3c(C)cc4c(C(C)C)c(O)c(O)c(C=NCC)c4c3O)c(O)c12,27.3% (inactive)
6,CC(=O)c1c(C)nc2ccccc2c1/C=C/c1ccc(F)cc1,95.6% (inactive)
7,CC(=O)Oc1ccccc1C(=O)N=C1[Se]CCN1C(=O)c1ccccc1OC(C)=O,-34.4% (active)
8,C#CCOc1ccc(C2=NN(CC3CC3)C3N=C(Cl)c4ncn(CC5CC5)c4N23)cc1OCC#C (stereo not given),99.1% (inactive)
9,CC(C)(C)c1ccc(C(O)CCCN2CCC(C(O)(c3ccccc3)c3ccccc3)CC2)cc1 (stereo not given),-51.9% (active)
10,CCc1n(Cc2ccc3ccccc3c2)c2ccccc2[n+]1Cc1ccc2ccccc2c1,14.3% (inactive)
11,O=c1[nH]nc(-c2ccccc2)c2c(-c3ccccc3)onc12,-34% (active)
12,CCCCCN(CCCCC)C(C)C(O)c1ccc2cc(Cl)c3ccccc3c2c1 (stereo not given),105% (inactive)
13,CCOC(=O)c1csc(NC(=O)COc2cccc(/C=C3\Oc4cc(OC)ccc4C3=O)c2)n1,61.3% (inactive)
14,COc1cc(CN2CCO[C@H](COc3cccc(F)c3)C2)ccc1Cl,26.3% (inactive)
15,O=C(N/N=C/c1ccccc1Cl)c1cccc2ccccc12,127% (inactive)
16,OC(c1cc(C23CC4CC(CC(C4)C2)C3)nc2c(Cl)cc(Cl)cc12)C1CCCCN1 (stereo not given),-47.7% (active)
17,CCOC(=O)c1c2c(c(C)n1C)-c1nn(Cc3ccc(OC)cc3)cc1CC2,73.1% (inactive)
18,O=C(O)c1ccc2c(c1Cl)C(=O)c1ccccc1C2=O,56.6% (inactive)
19,CCCCCCCCOC(=O)C(C)OC(=O)OCCOCCOC(=O)OC(C)C(=O)OCCCCCCCC (stereo not given),108% (inactive)
20,COc1cc(/C=C/c2cc(/C=C/c3ccc(O)c(OC)c3)n(C(=O)Nc3ccccc3Cl)n2)ccc1O,-24.3% (active)

row,SMILES,growth
1,Cn1cc(-c2nonc2-c2c[nH]c3ccccc23)c2ccccc21,1.04% (active)
2,CC(C)=CCC[C@](C)(O)[C@H]1CC[C@]2(C)[C@@H]1CC[C@@H]1[C@@]3(C)CC[C@H](OC(=O)CCC(=O)O)C(C)(C)[C@@H]3CC[C@]12C,4.34% [100 µM] (active)
3,c1cc(OCCCCCOc2cccc(-c3nc4ccccc4[nH]3)c2)cc(-c2nc3ccccc3[nH]2)c1,-32.2% (active)
4,Fc1ccc(C2CC(c3cccc(Nc4ccncc4)c3)=NN2c2ccccc2)cc1 (stereo not given),-19.5% (active)
5,COC(=O)c1c2c(c(C)[n+]([O-])c1C)C(=O)C=C(NCc1ccc(F)c(F)c1)C2=O,-24% (active)
6,CC(=O)Oc1ccccc1C(=O)N=C1[Se]CCCN1C(=O)c1ccccc1OC(C)=O,12.7% (inactive)
7,CCOP(=O)(CCN1CCN(CCCCCOc2cc3c(cc2OC)C(=O)N2CCC[C@H]2C=N3)CC1)OCC,10.9% (inactive)
8,NCCSC(C[N+](=O)[O-])c1ccccc1Cl (stereo not given),31.8% (inactive)
9,O=C(/C=C/c1ccccc1Cl)c1ccc(O)cc1,60.2% (inactive)
10,c1cnc2n[nH]c(Nc3ncnc4c3sc3ncccc34)c2c1,96.8% (inactive)
11,CCCCCCCCCCCCCCCCCCNC(=O)[C@H]1CSC(c2ccc(F)c(OC)c2)N1 (stereo not given in full),-68% (active)
12,O=C(Nc1ccc(F)cc1F)c1cc(Cl)ccc1O,-31.4% (active)
13,C#CC[C@@H]1C[C@]2(C)[C@H]3CC[C@@H]4[C@H]5C(C(=C)C)CC[C@]5(C(=O)NCCCCCCCCN)CC[C@@]4(C)[C@]3(C)CC[C@H]2C(C)(C)[C@H]1OC(C)=O (stereo not given in full),22% (inactive)
14,CNC(=O)c1cccc2cc(Oc3ccnc4cc(OCC5(N)CC5)c(OC)cc34)ccc12,91.6% (inactive)
15,CC(=O)O[C@@H]1C[C@]2(C)[C@H]3[C@H](O)C[C@@H]4C5=CC(C)(C)CC[C@]5(C)CC[C@@]4(C)[C@]3(C)CC[C@H]2C(C)(C)[C@H]1O,120% (inactive)
16,COc1cc(-c2nc(SC(C)C)nc(Nc3ccccc3C)c2C#N)cc(OC)c1OC,103% (inactive)
17,CCn1c(=O)c(C(=O)NCCCO)c(O)c2ccccc21,90.5% (inactive)
18,COc1cc(C(=O)O/N=C(\N)Cc2cccc3ccccc23)cc(OC)c1OC,-37.4% (active)
19,Nc1[nH]c(=S)nc2oc(-c3ccccc3)c(-c3ccccc3)c12,90.5% (inactive)
20,CC(O)(CO)c1ccccc1 (stereo not given),116% (inactive)
